Measured values taken from ChEMBL document CHEMBL4513216, “Probing the Open Global Health Chemical Diversity Library for Multistage-Active Starting Points for Next-Generation Antimalarials” (ACS Infect Dis, 2020).
About 2,100 (3.2%) of roughly 65,000 compounds showed an effect of 50% or more. The median lay at about -52%. The full list was thinned out, with strong results kept by preference.

What follows are compounds tested on Plasmodium falciparum (assay: Screen against P. falciparum Asexual Blood Stage (ABS), at 5uM). Settings: tested at 5 uM.
Format: functional, Dd2

Compound | INHIBITION [%]
Cn1cc(CN2CCCC(CCc3ccc(F)cc3)C2)cn1 (configuration not stated) | 74.7
CN1CCC2(CC1)C(=O)N(c1cccnc1)c1ccc(F)cc12 | 59.5
CS(=O)(=O)N1CCC2(CCCN(Cc3ccccn3)C2)CC1 | -200
CCN1CC(=O)NCC12CCN(C(=O)c1ccno1)C2 (configuration not stated) | -7.44
CC(C)(C)c1nc(CN(Cc2cccnc2)C2CN3CCC2CC3)no1 (configuration not stated) | -29.7
CCS(=O)(=O)N1CC[C@H](OC)[C@H]2CN(Cc3ccncc3)C[C@H]21 | -64.4
Cc1ccc(C2(CN3CCN(Cc4cnc(C)n4C)CC3)CC2)cc1 | 95.4
O=S(=O)(NC[C@H]1C[C@@H]2CCN1C[C@@H]2CN1CCOCC1)c1ccccc1 | -71.9
Cn1ccnc1CN1CC[C@H]2CO[C@H](CNc3ncccn3)[C@H]2C1 | -52.6
CN1CCC2(CC1)CNC(=O)c1ccccc1O2 | -102
CN(C)[C@@H]1CN(Cc2cnn(C)c2)[C@@H]2COC[C@H]12 | -104
CCNCCc1nc2cc(F)ccc2[nH]1 | -115
COc1ccccc1OCC(=O)N1CCN(Cc2noc(C)n2)CC1 | -68.9
CC(C)N(CCNC(=O)c1[nH]nc2ccc(I)cc12)C(C)C | 86.9
Cc1nccc([C@@H]2C[C@@H]3CCN(Cc4c(C)noc4C)C[C@H]3O2)n1 | -6.6
Cc1n[nH]c2c1C(c1cc(F)cc(F)c1)SCC(=O)N2 (configuration not stated) | -23.5
NC1(c2nc(-c3ccccc3)cc(=O)[nH]2)CCCCC1 | -0.415
Cc1ccccc1CC(C)NC(=O)Nc1cnn(CC(N)=O)c1 (configuration not stated) | -23.3
CN1CCN(Cc2cccnc2)Cc2cccnc21 | -65.7
c1ccc(CN2CCOC3CNCC[C@H]32)cc1 (some centres not stated) | 23.5
Cc1noc(C)c1CN1CCOC2(CCCN(c3nncs3)C2)C1 (configuration not stated) | -103
CN1CCN(c2ccccc2CNC(=O)Cc2cccc(F)c2)CC1 | 77.4
O=C(c1ccco1)N1C[C@H]2CCCN(Cc3ccncc3)[C@H]2C1 | -19.6
Cc1nn(CCNC(C)Cn2ccnc2)c(C)c1Cl (configuration not stated) | 0.358
Cc1ccc2c(c1)CCC21CCN(CCO)CC1 | 15.4
c1cncc(CN2CCC3(CCCN(c4nncs4)C3)C2)c1 (configuration not stated) | -82.9

Compound | INHIBITION [%]
CC(C)CN1CCC(NCCNc2cccnc2)CC1 | 79.1
NCC(c1cccnc1)N1CCOCC1 (configuration not stated) | -122
CC(=O)C1(c2ccccc2)CCN(C(=O)c2ccn3nnnc3c2)CC1 | -138
NC(=O)N1C[C@H]2CN(Cc3nccs3)C[C@H]2C1 | -12
O=C(NCC1CC[C@@]2(CNCCOC2)O1)c1cccnc1 (some centres not stated) | -65.9
Cc1n[nH]c2c1C(c1ccc(O)cc1)SCC(=O)N2 (configuration not stated) | -12.2
CN(C)Cc1cncc2c1CCN(CC(=O)N(C)C)C2 | -114
Cc1cc(C)n2nc(C(=O)N[C@H]3C[C@H]4CN(C)CCN4C3)cc2n1 | -13.9
Fc1cccnc1O[C@H]1CN(Cc2ccoc2)[C@@H]2CCCO[C@H]12 | -26.7
CN(C)C[C@@H]1CN(C2CCN(c3ccc(Cl)cc3)CC2)C[C@@H]1CO | 88.5
CC(Cn1cncn1)NCCN1CCc2ccccc21 (configuration not stated) | -71.4
c1ccc(CO[C@H]2CC[C@H]3[C@H]2OCCN3Cc2nccs2)nc1 | -8.49
c1ccc(OCC2C[C@@H]3[C@@H](C2)OCCN3CC2CCOCC2)nc1 (some centres not stated) | -60.7
O=C(NCCN1CCCCC1)C(c1ccccc1)N1CCCC1 (configuration not stated) | 80
OCCN1CCC(CNCc2ccc(N3CCCCC3)cc2)CC1 | 91.9
CC(C)c1nc(N2CCN3CCCC3C2)c2cnn(C)c2n1 (configuration not stated) | 12.9
Cc1cc(C)n(C2CN(CC(O)c3cc(F)ccc3F)C2)n1 (configuration not stated) | 84.7
Cc1noc(C)c1CN(Cc1cccnc1)C1CN2CCC1CC2 (configuration not stated) | -110
O=C(Cn1ccc2ccc(Br)cc21)NC[C@@H]1CCCN2CCCC[C@H]12 | 79.3
CCC(CN1CCCC1)NC(=O)C1(c2cccc(F)c2)CC1 (configuration not stated) | 84.7
CCS(=O)(=O)N1CCN(CC2CC2)c2ncccc2C1 | -94.6
c1cc(CO[C@@H]2CC[C@H]3[C@H]2OCCN3CC2CCOCC2)ccn1 | -52.1
CS(=O)(=O)c1ccc(-c2cc(O)cc(CCC3CCCCN3)c2)cc1 (configuration not stated) | 70.3
CC(C)NC(=O)C1CCC2(CCNCC2)C1 (configuration not stated) | -81.9
Cc1nc(C2(NCc3cccc(F)c3F)CCCCC2)no1 | -42.2
C[C@H]1C[C@@H]2CCN(Cc3nccs3)C[C@H]2O1 | -9.59

Compound | INHIBITION [%]
CCc1nnc(NC(=O)CCN2CC=C(c3cnn(C)c3)CC2)s1 | -25.3
Cc1cccc(C)c1Nc1noc2c1CN(C(=O)c1cn(C)cn1)CC2 | 88.3
O=C(Nc1cccnc1)[C@H]1C[C@H]2OCC[C@H]2N(CC2CC2)C1 | -67.1
O=C(C1CC(=O)N(c2ccccc2Br)C1)N1CCC2(CC1)OCCO2 (configuration not stated) | -113
CNC(=O)[C@H]1C[C@@H]2CN(Cc3cccnc3OC)C[C@@H]2N1C(C)=O | 38.2
O=C(CCN1CCCC1c1cccc2c1OCCO2)N1CCCCC1 (configuration not stated) | 73.2
CCS(=O)(=O)NC[C@]12COC[C@H]1CN(Cc1ccccn1)C2 | -30.3
Cc1noc(C)c1CN(C)C(=O)CN1CC(c2ccccc2)CC1=O (configuration not stated) | -83.2
Cc1nccc([C@H]2C[C@@H]3CCN(Cc4ccco4)C[C@H]3O2)n1 | -9.96
OC[C@@H]1[C@@H](c2ccccc2)CN2CCN(c3ccccn3)C[C@H]12 | -63.3
Cc1cnn(CC(C)NCC(=O)NC2CCOCC2)c1 (configuration not stated) | 14.5
Cc1cnc(Nc2cccc(C3CCCN3Cc3cn(C)nc3C)n2)s1 (configuration not stated) | 89.8
Cn1cnc(S(=O)(=O)N2CC3(CCN(Cc4ccncc4)C3)C2)c1 | -29.2
N#CC1(c2ccccc2)CCN(C(=O)CN2C(=O)CCNC2=O)CC1 | -90.6
Cc1nc(CN2CCC3(C2)CN(C(=O)c2conc2C)C3)cs1 | -65.1
CN(Cc1ccsc1)c1nc(-c2ccccn2)nc2c1CCNCC2 | 79.7
c1cnc(N2CCOCC3(CNCCO3)C2)nc1 (configuration not stated) | -4.23
COc1ccc(NC(=O)CCN2CC=C(c3cnn(C)c3)CC2)cc1Cl | 67.2
CN1CCCC(CNS(=O)(=O)N2CCc3ccccc3C2)C1 (configuration not stated) | 77.4
Cn1nc(-c2cccs2)cc1[C@H]1CN2CC[C@H]1C[C@@H]2CNS(C)(=O)=O | -60.1
Cc1noc(C)c1CN1CCCC2(CCN(C(=O)CC3CC3)C2)C1 (configuration not stated) | -16.5
O=C1CC2(CCN(Cc3ccccn3)C2)CN1c1cccnc1 (configuration not stated) | -14.1
CNC(=O)CN1CC[C@H]2CN(C(=O)c3ccc(C)nc3)C[C@H]2C1 | -17.9
Cc1cccc(NC(=O)N2CCC(CO)(Nc3ccccc3)CC2)c1 | -38.235
CN1C(=O)C2(CCN(Cc3cccnc3)CC2)c2cccc(F)c21 | -61.4
Cn1cc(CN2CCCC(CCc3ccc(F)c(F)c3)C2)cn1 (configuration not stated) | 71.2

Compound | INHIBITION [%]
CN1Cc2ccccc2NC(=O)C12CCNC2 (configuration not stated) | -33.4
O=C1NC[C@H]2CN(Cc3ccnc4ccccc34)CCN12 | -11.8
NCC1(c2cccc(C(F)(F)F)c2)CCCCC1 | 2.74
CC(C)CN1CCCC1c1ccc(C(=O)Nc2cccnc2)s1 (configuration not stated) | 87.5
CN1CCCC1CNC(=O)CCCOc1cccc(Br)c1 (configuration not stated) | 71.7
Cc1cc(CN2C[C@@H]3CC[C@H]2CN(Cc2[nH]cnc2C)C3)on1 | -63.7
COc1cccc(CN2CCC(c3nn(CCN)c4nccnc34)C2)c1 (configuration not stated) | 89.1
CC(C)(C)c1cc(=O)[nH]c(C2(N)CCCCC2)n1 | -114
O=C(C1CC=CC1)N1CCC2(CC1)CNCCO2 | -57.4
O=C(NCCc1ccccc1)NCCN1CCC(c2cccs2)CC1 | 77.6
Cc1ccc(Sc2ccc(CN3CCC4(CCCNC4=O)C3)o2)cc1 (configuration not stated) | 73.1
Fc1ccc(OCCNC2CCN(Cc3ccncc3)CC2)c(F)c1 | 74.2
O=C1NCC[C@]12CN(Cc1cccnc1)C[C@H]2c1ccccc1 | -11.5
N[C@H]1CN(CCOc2ccc(F)cc2)C[C@@H]1C1CC1 | 76.5
CC(C)(CNc1ccc(C#N)c(C(F)(F)F)c1)C(N)=O | -66.3
Cc1cc(Cc2ccccc2)cc(C2CCCNC2)n1 (configuration not stated) | 76.1
O=C1N(CCCc2ccccc2)CCCC1(O)CNCC1CCCCC1 (configuration not stated) | 72.4
Cc1cc(CN2C[C@@H]3CCCO[C@@H]3[C@H](Nc3ccccn3)C2)no1 | -62.6
Fc1cccc(O[C@@H]2C[C@H]3CN(Cc4ccccn4)CCN3C2)c1 | -29.8
CN1CCN(c2ccccc2CNC(=O)Cc2ccccc2F)CC1 | 77
O=C(Cc1ccccc1)N1CCN(CC(O)c2ccc(F)cc2)CC1 (configuration not stated) | -118
CC(C)C1CCCN1C(=O)c1ccc(-n2ncc(C#N)c2N)cc1 (configuration not stated) | 71.4
c1ccc2nc(CN3CCCC3c3noc(C4CC4)n3)ccc2c1 (configuration not stated) | 72.7
Cc1nc(NCc2ccco2)nc2c1COCC21CCNC1 (configuration not stated) | 21.7
